For 40 compounds, Potency results are on record in PubChem BioAssay AID493168 (National Center for Advancing Translational Sciences (NCATS), 2011).

The structures appear in SMILES notation. Records with an inconclusive call do not appear. A call without a number means that no potency is given here. The source made the active and inactive calls. The call rests on the fitted dose curve; in most records, active means well fitted inhibition curve with a large enough effect; inconclusive means small, poorly fitted or top-dose-only effect, or effect the other way; inactive means flat fitted curve, though single readings scatter.
Potency means the concentration at half of the fitted maximal effect.

For this assay, the target named is Ubiquitin carboxyl-terminal hydrolase 2 (Homo sapiens) (UniProt O75604). Kind of assay: Confirmation Assay for Inhibitors of Ubiquitin-specific Protease USP2a Using CHOP2 as the Reporter. Further: nearly all actives have a fitted effect of over 55% in size. Particulars: USP2 core, Ub-CHOP2 coupled reporter fluorescence; series mostly up to 38.3 µM. An outline of the steps: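 Ub-CHOP2 cleavage coupled to reporter activation was read by fluorescence after 60 min at RT, with 25 nM final Ub-CHOP2 and substrate. Enzyme (10 nM final USP2 core) first sat 30 min with compound; data were normalized to NEM and fitted to concentration-response curves.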
Sequence of Ubiquitin carboxyl-terminal hydrolase 2 (Homo sapiens) (O75604 whole entry, looked up): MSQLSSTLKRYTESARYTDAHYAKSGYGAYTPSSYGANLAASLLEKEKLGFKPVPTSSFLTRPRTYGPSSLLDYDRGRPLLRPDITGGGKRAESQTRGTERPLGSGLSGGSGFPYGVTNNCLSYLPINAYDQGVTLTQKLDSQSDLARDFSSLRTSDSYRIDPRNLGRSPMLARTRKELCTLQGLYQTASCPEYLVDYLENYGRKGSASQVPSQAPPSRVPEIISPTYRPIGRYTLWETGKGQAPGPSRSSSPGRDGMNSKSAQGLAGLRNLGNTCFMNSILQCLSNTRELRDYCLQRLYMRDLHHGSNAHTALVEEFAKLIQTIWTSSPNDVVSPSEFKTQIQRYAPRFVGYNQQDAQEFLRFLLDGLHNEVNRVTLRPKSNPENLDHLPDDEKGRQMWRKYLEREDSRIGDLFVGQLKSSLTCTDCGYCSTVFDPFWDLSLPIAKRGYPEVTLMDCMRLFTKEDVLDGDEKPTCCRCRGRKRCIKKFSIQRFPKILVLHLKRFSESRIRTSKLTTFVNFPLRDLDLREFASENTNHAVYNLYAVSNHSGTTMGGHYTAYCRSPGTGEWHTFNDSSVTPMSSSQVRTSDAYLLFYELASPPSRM
Take `FC(F)(F)c1cnc2c(c1)Nc1ccccc1S2`: the Potency entry was “inactive”.
Then `CCOC(=O)N1CCC(NC(=O)c2ccc(OC)c(CN3CC(=O)N4CCCC4C3=O)c2)CC1` (stereo not given), with “inactive”; and `Cn1nc(CC(=O)NCc2ccc(F)cc2)c2ccccc2c1=O`, with “inactive”.
With `Cc1ccc(-c2c(C)n([O-])c3c([n+]2=O)CCC3)o1` the entry was “inactive”.
Then `O=C(Nc1cccc(S(=O)(=O)N2CCCC2)c1)c1cncc(Br)c1`, with “inactive”; and `CC(C)CC(c1nnnn1CC1CCCO1)N1CCN(c2nc3ccccc3s2)CC1` (stereo not given), with “inactive”.
As to `CCOc1cc(N2CCOCC2)c(OCC)cc1NC(=O)Cc1cn2ccsc2n1`, the Potency result was “inactive”.
With `O=C(COc1ccccc1)NCCSc1ccccc1` the entry was “inactive”; with `O=C(/C=C/c1ccc(Cl)c([N+](=O)[O-])c1)Nc1ccc(N2CCCC2)cc1`, “inactive”.
As for `N#Cc1c(Nc2ccc(Cl)cc2)s[nH]c1=O`, the Potency result was “inactive”.
Then `Cc1nn(CC(=O)Nc2cccc(S(N)(=O)=O)c2)c(C)c1[N+](=O)[O-]`, with “inactive”; and `COCCn1nnnc1CN(CCc1ccccc1)Cc1cc2ccc(C)cc2[nH]c1=O`, with “inactive”; and `Cc1ccc(NC(=O)c2onc(C)c2Cl)cc1`, with “inactive”.
For `COC(=O)N/N=C\c1cc(Br)ccc1OCc1ccccc1`, the Potency result was “inactive”.
Turning to `Cc1ccc(Nc2nc(N)nc(CN3CCN(C(=O)c4ccco4)CC3)n2)cc1Cl`, the Potency result was “inactive”.
On to `Cc1ccc(C2=N/C(=C\c3c(C)nn(-c4ccccc4)c3N3CCCC3)C(=O)O2)cc1`, for which the Potency result is “inactive”.
As to `Cc1ccc(C(=O)N/C(=C/c2cccs2)C(=O)NCc2ccco2)cc1`, the Potency entry is “inactive”.
As for `COc1ccc(CCN2C(=O)/C(=C\c3ccco3)SC2=S)cc1OC`, the Potency entry is “inactive”.
With `N#CCC(=O)Nc1ccc(C(=O)OCC(=O)NCc2ccc3c(c2)OCO3)cc1` the entry was “inactive”; with `COC(=O)c1ccc(CSc2ncnc3ccccc23)o1`, “inactive”; with `O=C(c1ccc(CS(=O)(=O)c2ccc(Br)cc2)o1)N1CCCC1`, “inactive”.
On to `C#CCOCCOCCOCCNc1nc(N2CCN(C(=O)CCCCCCCCCCNC(=O)Cn3cc(CCCCCN)nn3)CC2)nc(N2CCN(C(=O)CCCCCCCCCCNC(=O)[C@H]([C@@H](C)CC)n3cc(CCCCCN)nn3)CC2)n1`, for which the Potency is 4.65 µM (active).
Then `COc1ccc(-n2c(O)c(/C=N/n3cnnc3)c3ccccc3c2=O)cc1`, with “inactive”; and `O=C(CSc1nnc(SCc2ccccc2)s1)N/N=C/C=C/c1ccco1`, with 13.1 µM (active); and `COCc1c(C(=O)OCC(=O)c2c(N)n(CC(C)C)c(=O)n(C)c2=O)oc2ccccc12`, with “inactive”.
With `Oc1ccc(/C=N/NC(=S)N/N=C/c2ccc(O)cc2)cc1` the entry was “inactive”.
For the compound `COc1ccc(CN(Cc2cc3cc(C)ccc3[nH]c2=O)C(=O)N(C)C)cc1`, the Potency entry was “inactive”.
With `Cc1ccc(NC(=O)CCC(=O)OC(C)C(=O)c2ccccc2)cc1` (stereo not given) the entry was “inactive”; with `O=C(CCS(=O)(=O)c1ccc(Br)s1)NC1CCCC1`, “inactive”; with `O=C(COC(=O)/C=C/c1ccc(Cl)cc1)NC1CC1`, “inactive”.
Then `O=c1oc2ccccc2n1Cn1c(=O)oc2ccccc21`, with “inactive”; and `Cc1ccccc1OCCn1nc(C(=O)O)c2ccccc2c1=O`, with “inactive”.
For `Cc1ccc(O)c(CC(C)C)n1`, the Potency entry is “inactive”.
As for `Cc1ccc(C(=O)N(C)CC(=O)Nc2cccc(C)c2C)o1`, the Potency entry was “inactive”.
As for `Cc1ccccc1[C@@H]1C(C#N)=C(N)S[C@H]1C(=O)c1ccccc1`, the Potency result is “inactive”.
Turning to `O=C1c2ccccc2C(=O)N1CCCCn1c(=O)oc2ccccc21`, the Potency result was “inactive”.
With `O=C(Nc1ccc2nc(-c3ccco3)c(-c3ccco3)nc2c1)N1CCN(c2ccccn2)CC1` the figure was 16.5 µM (active).
Then `CC1(C(=O)O)Sc2[nH]c(=O)sc2C2c3ccccc3OC(=O)C21` (stereo not given), with “inactive”; and `CC1=CC(C)(C)N(C(=O)c2ccccc2)c2ccccc21`, with “inactive”.
As for `CCN=C1SC(C(=O)Nc2cccc(OCC)c2)CC(=O)N1CC` (stereo not given), the Potency entry was “inactive”.
